# HNF4A DNA FP: change in binding of human HNF4A to DNA, primary screen, biochemical, fluorescence polarization, FITC-DNA; Hepatocyte nuclear factor 4-alpha (Homo sapiens), P41235; 360,000 tested, 0.3% active; AID 1224865, 2016; 1 h; activity change, % at 10 µM; in the data active = activity change above about 30%, passing the limit was not always enough
# Target sequence (P41235 whole entry, looked up): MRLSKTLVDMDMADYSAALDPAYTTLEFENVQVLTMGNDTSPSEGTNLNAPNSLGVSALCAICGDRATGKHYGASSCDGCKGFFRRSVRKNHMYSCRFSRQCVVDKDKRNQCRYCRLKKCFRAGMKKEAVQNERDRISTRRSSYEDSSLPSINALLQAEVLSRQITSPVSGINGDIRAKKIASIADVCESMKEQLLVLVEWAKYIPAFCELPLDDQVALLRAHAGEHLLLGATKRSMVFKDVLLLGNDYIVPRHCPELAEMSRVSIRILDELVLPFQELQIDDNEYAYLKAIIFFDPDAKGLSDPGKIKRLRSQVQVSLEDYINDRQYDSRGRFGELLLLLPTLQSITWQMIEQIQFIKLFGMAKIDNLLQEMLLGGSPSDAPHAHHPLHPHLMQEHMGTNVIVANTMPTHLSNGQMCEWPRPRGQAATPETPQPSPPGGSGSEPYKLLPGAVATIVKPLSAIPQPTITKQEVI
# Fh CTSL1 inh: Fasciola hepatica cathepsin L1 inhibitors, primary screen, counter-screen for PFM18AAP inhibitor project, biochemical, QFRET, fluorogenic peptide substrate; inhibition, % at 5.96 µM; recombinant F. hepatica cathepsin L1, Z-Leu-Arg-MCA fluorescence; 300,000 tested, 0.49% active;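 active = inhibition above the mean of all tested compounds plus 3 SD, set per screening campaign, cut at about 17% in these data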;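 also: 0% = plate median of test compound wells and 100% = 1 µM Z-Phe-Ala-diazomethylketone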
# PHOSPHO1 inh: PubChem AID 1565 | recombinant PHOSPHO1, absorbance phosphatase assay | inhibition, % at 13.3 µM | 290,000 tested, 1.1% active; in the data active = inhibition above about 60%
# Rpn11 block: Rpn11 (PSMD14) deubiquitinase inhibitors, primary screen, biochemical, fluorescence polarization, uHTS | 26S proteasome non-ATPase regulatory subunit 14 (Homo sapiens), O00487 | human 26S proteasome, Ub4-pepOG fluorescence polarization; 20S core pre-blocked with epoxomicin | inhibition, % at 20 µM | 360,000 tested, 0.59% active;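 active = inhibition at 20 µM, scaled to each plate's controls, above about 33%, limit read from the data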
# NRP1-CendR mod: modulators of CendR peptide binding to NRP-1, primary screen, biochemical, fluorescence polarization, uHTS; FAM-RPARPAR peptide binding to NRP-1; inhibition, % at 25 µM; 360,000 tested, 0.85% active; AID 602438, 2012;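 active = inhibition or corrected inhibition above about 18%, plus a signal ratio from 0.5 to 1.5, limit read from the data, passing the limit was not always enough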
# TPT1 inhibitor: Candida albicans TPT1 enzyme inhibitors, primary screen, biochemical, fluorescence polarization; tRNA 2'-phosphotransferase TPT1 (Candida albicans SC5314); recombinant caTPT1, FP RNA substrate dephosphorylation; inhibition, % at 5 µM; 300,000 tested, 0.81% active; AID 1962, 2009;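 active = inhibition above the mean of all tested compounds plus 3 SD, set per screening campaign, cut at about 24% in these data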;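 also: plate controls were DMSO alone for no effect and ferristatin control at 100 nM for full effect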
# * marks the source's active call; other numbers are inactive results; . = not tested or not shown. Only some compounds are listed: those with a hit (about 3.3% of all), similar ones and a draw of the others.
SMILES,HNF4A DNA FP,Fh CTSL1 inh,PHOSPHO1 inh,Rpn11 block,NRP1-CendR mod,TPT1 inhibitor
Fc1ccc(NC(=S)N2CCCc3ccccc32)cc1,-2,-5,95*,-9,6,2
Cc1c(NC(=O)Nc2cccc(C(F)(F)F)c2)c(=O)n(-c2ccccc2)n1C,3,0,66*,-11,13,-3
O=C(CCl)Nc1cccc(Oc2cnccn2)c1,-1,56*,18,-4,11,-4
COc1ccc(CC(=O)OCC(=O)NC2CC2)cc1,-3,.,.,0,24*,.
CC(=O)NC(c1ccc(F)c(F)c1)c1nc(-c2cnc3ccccc3c2)cs1 (centres undefined),10,.,.,0,-18,.
Cn1c2ccccc2c2c(C(=O)N3CCN(C(=O)c4ccco4)CC3)cn(C3CCCCC3)c(=O)c21,1,8,6,5,14,3
Cc1cc(=O)n2nc(N3CCCC(C(=O)NCc4ccccc4)C3)sc2n1 (centres undefined),-2,-1,23,0,11,1
CN(Cc1ccon1)C(=O)CC1C(=O)NCCN1CC1CCCCC1 (centres undefined),1,3,35,-6,-3,-1
O=C(CSc1cccc[n+]1[O-])c1cc2ccccc2o1,0,-2,79*,-4,4,-1
O=C(NCCC1=CCCCC1)Nc1ccc2nsnc2c1,-1,24*,-1,-3,12,-5
CC(=O)N1CCN(C(=O)c2cc(C)nc3ccccc23)CC1,-2,0,60*,-3,5,0
COc1cc(N2CCCC2)ccc1[N+](=O)[O-],5,9,9,1,-3,-6
CCOC(=O)c1[nH]c2ccc(C)cc2c1NC(=O)CN1CCCCC1,0,4,-1,0,-4,-5
Cc1cnc(C(=O)OCC(=O)Nc2sc3c(c2C#N)CCC3)cn1,-3,-8,.,6,38*,1
COc1ccc(N2CCN(S(=O)(=O)c3cnc[nH]3)CC2)cc1,-3,17*,-10,-2,-14,-1
Cn1cc(SCC(=O)NCCc2ccccc2)c2ccccc21,-8,1,4,-3,16,-1
O=C(Nc1ccc2c(c1)OCCO2)C(c1ccnc2ccccc12)N1CCN(C/C=C/c2ccccc2)CC1 (centres undefined),-7,.,.,7,10,.
O=C(CN1CCN(S(=O)(=O)c2ccccc2F)CC1)Nc1ccccc1C(=O)c1ccccc1,-2,2,34,5,-4,-4
Cc1ccc(C(=O)N2CCN(S(=O)(=O)c3sc(C(=O)O)c(C)c3C(=O)O)CC2)s1,-3,.,.,1,8,.
CCOC(=O)N1CCN(C(=O)C2CCC(CNS(=O)(=O)c3ccc(Cl)cc3)CC2)CC1 (centres undefined),0,3,40,0,27*,-6
O/N=C/c1cc(Br)cs1,5,-3,56,-1,-2,3
Cc1oc(-c2ccc(F)cc2)cc1-c1nn2c(-c3ccoc3C)nnc2s1,-40,1,98*,.,-53,17
CCN(CC)C(=S)SSC(=S)N(CC)CC,.,1,89*,1,-10,2
Cc1ccccc1C(=O)NC(CC(C)C)C(=O)OCc1cc(=O)n2cc(Br)ccc2n1 (centres undefined),-2,27*,-3,-7,1,0
C=CCSc1nnc2c(n1)OC(c1cccnc1)Nc1ccccc1-2 (centres undefined),4,-2,82*,2,-6,-1
SMILES,HNF4A DNA FP,Fh CTSL1 inh,PHOSPHO1 inh,Rpn11 block,NRP1-CendR mod,TPT1 inhibitor
O=C(NC1CCCC1)c1cnn2c(C(F)(F)F)cc(-c3ccc4c(c3)OCO4)nc12,70*,0,3,.,-36,-4
CC(C)(C)NC(=O)Cn1c(SCC(=O)N2CCCCCC2)nc2ccccc21,32*,-8,10,-8,-3,-2
COc1ccc(C(=O)NC2CCN(S(=O)(=O)c3ccccc3)CC2)cc1,0,3,.,-8,3,-2
NC(=O)NN=C1C2CCCC1C(c1ccccc1)NC2c1ccccc1 (centres undefined),-1,1,33,1,45*,2
Cc1ccc(S(=O)(=O)Nc2cccc(C(=O)N3CCOCC3)c2)cc1,4,-3,9,3,23*,2
O=C(Cc1cccs1)NNC(=O)C12CC3CC(CC(C3)C1)C2,-1,-23,61*,-8,-4,2
O=[N+]([O-])c1c(NCCCO)cc(SCc2ccco2)c2nonc12,-2,-1,-5,-4,1,-2
COC(=O)c1ccc(CSc2nc3scc(-c4cccs4)c3c(=O)[nH]2)o1,-5,-4,72*,14,-32,11
CCN1C(=O)[C@@H]2[C@@H](c3ccc(-c4ccc(F)cc4)c(OC)c3)N3CCCC[C@@]3(C(=O)OC)[C@@H]2C1=O,10,2,.,31,-19,3
COc1cc(C(c2nnnn2C2CCCC2)N2CCc3ccccc3C2)ccc1O (centres undefined),-2,4,77*,-10,1,-5
CCOC(=O)C1=C(O)/C(=C/c2ccc(-c3ccccc3C(=O)O)o2)SC1=Nc1ccc(C)cc1,58*,.,.,.,-207,.
CC(C)C[C@H]1COc2cccc(N(C)CCO)c2S(=O)(=O)N1,-5,.,.,.,5,.
CCc1ccc(OCC(=O)N/N=C/c2cc([N+](=O)[O-])ccc2N2CCCCCC2)cc1,5,3,8,19,-4,1
O=[N+]([O-])c1ccc(/C=N\NS(=O)(=O)c2ccc(F)cc2)o1,-1,20*,16,8,-4,2
COc1ccc(C(O)c2nc(-c3ccc4ccccc4c3)cs2)cc1 (centres undefined),3,.,.,2,33*,.
CC(C)(CO)Cc1cc(C(C)(C)C)c(O)c(C(C)(C)C)c1,0,-4,.,-4,17*,-1
CCCCCc1cc(=O)oc2c(C(CCN3CCCCC3)c3ccc(OC)cc3)c(OC)cc(OC)c12 (centres undefined),2,2,31,3,26*,2
Cc1ccccc1-c1cc2nc(NCCOc3ccccc3Cl)n(C)c(=O)c2s1,1,.,.,-14,16,.

# Screening results deposited in PubChem by several laboratories.
